About 79,000 compounds went through this panel and 15% of them were active in at least one assay; those are over-represented in the sample as a whole. Activity calls are given as the source filed them. Cut-off read from the data, not from the text of the source: active = growth inhibition above about 70%; inactive = the rest.

One assay in a line: NCI Yeast Anticancer Drug Screen. Data for the bub3 strain (AID 167). To be noted: S. cerevisiae bub3 mutant strain, hits give high values; at 50.0 µM unless noted. The procedure, abridged: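 Whole-cell yeast assay. The mutant strain was incubated with compounds, and growth inhibition was determined by comparison with vehicle-treated cells.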
On to `CC(=O)OC1CCC2(C)C(CCC3C2C(=O)C(OC(C)=O)C2(C)C3CC3OC4(CCC(C)CO4)C(C)C32)C1` (stereo not given), for which the growth inhibition is -23.9% (inactive).
Same read-out and setting: with `N.N.N.N.O=C(O)C1OCCOCCOC(C(=O)O)C(C(=O)O)OCCOCCOC1C(=O)O.[Pt+2].[Pt+2]` (stereo not given) the figure was -13.5% (inactive); with `O=C(O)c1ccccc1SCCO`, -22.4% (inactive).
Still for that read-out and setting: in the case of `CC(C)C(=O)NCC[C@@H](CNC(=O)OC(C)(C)C)NC(=O)OC(C)(C)C` it was 28.7% (inactive); in that of `CC1CC(C)OC(c2ccc(Cl)cc2)O1` (stereo not given), -2.15% (inactive); in that of `CCCCCCCCCCCCOC(=O)NC1c2ccccc2Oc2ccccc21`, 19.6% (inactive).
The same measure, in the same setting: with `CC1(C)OC2C(/C=C\C(=O)c3ccccc3)OC(n3ccc(=O)[nH]c3=O)C2O1` (stereo not given) the figure was -1.55% (inactive); with `CC(=NCCCCN=C(C)c1cc(O)cc(Br)c1O)c1cc(O)cc(Br)c1O.[Co]`, 2.1% (inactive).
On to `CN1C(=O)C/C(=C/[N+](=O)[O-])c2ccccc21`, for which the growth inhibition is 3.3% (inactive).
The same measure, in the same setting: in the case of `CC(C)=CC(=O)CNC(N)=S` it was 0.25% (inactive); in that of `OCC[P+](c1ccccc1)(c1ccccc1)c1ccccc1`, -6.05% (inactive); in that of `CC(C)CCO/N=C(\N)N=C(N)N`, -1.75% (inactive).
For the molecule `Cc1ccc(C2SC(N)=Nc3c2c(C)nn3C(=O)c2ccc(Cl)cc2)cc1` (stereo not given), the growth inhibition was -27.6% (inactive).
With `O=P(O)(O)c1ccc(-c2ccc(I)cc2)cc1`, the growth inhibition was -8.8% (inactive).
Same read-out and setting: in the case of `COc1ccc(Br)cc1C1OC(=O)c2c(OC)c(OC)cc([N+](=O)[O-])c21` (stereo not given) it was 2.3% (inactive); in that of `COc1ccccc1OC(=O)Nc1ccc(S(=O)(=O)NC2CCCCC2)cc1`, -5.95% (inactive).
Same read-out and setting: in the case of `C=CCc1cc(OC)c2c(c1)C(O)CC(c1ccc(OC)c(OC)c1)O2` (stereo not given) it was 22.6% (inactive); in that of `N#CC1C(c2ccc(Cl)cc2)C(C(N)=O)C(=O)NC1(O)c1ccccc1` (stereo not given), 4.15% (inactive); in that of `COc1cc(C2c3cc4c(cc3[C@H](OCCN(C)C)[C@@H]3COC(=O)C23)OCO4)cc(OC)c1O` (stereo not given in full), 78.2% (active).
Still for that read-out and setting: in the case of `NC(=O)CC[n+]1ccccc1` it was -19.4% (inactive); in that of `COC(=O)C1=Nc2c(C)nn(-c3ccccc3)c2N=C(c2ccc([N+](=O)[O-])cc2)C1`, -34% (inactive); in that of `CC(C)(C)OC(=O)N1CCC2(CC1)C(=O)NCN2c1ccccc1`, 0.7% (inactive).
For `Clc1nc(NCCc2ccccc2)c2ncn(-c3ccccc3)c2n1`, the growth inhibition was 68.2% (inactive).
Still for that read-out and setting: in the case of `COc1cccc(N2C(=O)C3c4[nH]c5ccc(C)cc5c4C4CCC(C)CC4C3C2=O)c1` (stereo not given) it was -23.1% (inactive); in that of `CCOC(=O)C1=C(O)C(=O)C=C(O)C1=N`, -18.4% (inactive); in that of `COc1ccc(OC2OC(CO)C(O)C(O)C2O)cc1` (stereo not given), 6.5% (inactive).
In the case of `CNC(=O)N(CCCCC(NC(C)=O)C(=O)NCc1ccccc1)Cc1ccccc1` (stereo not given), the growth inhibition is -7.1% (inactive).
Still for that read-out and setting: in the case of `Cc1cc(NC(=O)C(=O)Cc2nc3ccccc3s2)ccc1Cl` it was 10.9% (inactive); in that of `ClCCN1CCOC1=Nc1ccc2c(c1)CCCC2`, -7.25% (inactive).
Same read-out and setting: in the case of `CCCC(=O)CC(=O)Nc1ccccc1` it was -17.6% (inactive); in that of `CCCCCCCCCCCC(O)C(C)(C)C` (stereo not given), 11.9% (inactive).
Still for that read-out and setting: with `Cc1ccc(C(CC(=O)C(C)(C)CN2CCCCC2)SCCS(=O)(=O)O)cc1` (stereo not given) the figure was 4.3% (inactive); with `c1ccc2nc3c(cc2c1)c1c(c2ccccc23)CCCC1`, -14.6% (inactive); with `CCCCCO.CCCCCO.CCCCCO.CCCCCO.[Ti]`, -20% (inactive).
Take `OCCC1CCCCN1` (stereo not given): the growth inhibition was -0.75% (inactive).
On the same count and under the same terms, with `CCc1cc(C)c(C)cc1O` the figure was -24.9% (inactive).
For `O=CC(O)C(O)C(O)C(O)C(O)C(O)CO` (stereo not given), the growth inhibition is 5.9% (inactive).
Consider `CC(=O)OC1CCC2(C)C(C1)C(=O)OC1C2CCC2(C)C(C(C)CCCC(C)C)CCC12` (stereo not given), for which the growth inhibition is -3.85% (inactive).
On the same count and under the same terms, in the case of `CCn1c(CCCc2nc3c([nH]2)c(=O)n(C)c(=O)n3C)nc2c1c(=O)n(C)c(=O)n2C` it was -40.7% (inactive); in that of `C/C(=C\CNc1nc(Cl)nc2nc[nH]c12)CO`, -0.4% (inactive).

A short description of another assay: NCI Yeast Anticancer Drug Screen. Data for the mlh1 rad18 strain (AID 175). To be noted: S. cerevisiae mlh1 rad18 strain growth inhibition, hits give high values; at 50.0 µM unless noted. The procedure, abridged: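 In this whole-cell yeast screen, a strain with altered DNA damage repair is challenged with compound, and its growth is measured against matched vehicle-treated controls.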
Consider `CC(=O)OC1CCC2(C)C(CCC3C2C(=O)C(OC(C)=O)C2(C)C3CC3OC4(CCC(C)CO4)C(C)C32)C1` (stereo not given), for which the growth inhibition was -6.9% (inactive).
The same measure, in the same setting: in the case of `N.N.N.N.O=C(O)C1OCCOCCOC(C(=O)O)C(C(=O)O)OCCOCCOC1C(=O)O.[Pt+2].[Pt+2]` (stereo not given) it was -9.2% (inactive).
On the same count and under the same terms, with `O=C(O)c1ccccc1SCCO` the figure was -3.8% (inactive); with `CC(C)C(=O)NCC[C@@H](CNC(=O)OC(C)(C)C)NC(=O)OC(C)(C)C`, 34.5% (inactive); with `CC1CC(C)OC(c2ccc(Cl)cc2)O1` (stereo not given), 19.1% (inactive).
On the same count and under the same terms, with `CCCCCCCCCCCCOC(=O)NC1c2ccccc2Oc2ccccc21` the figure was 43.4% (inactive).
With `CC1(C)OC2C(/C=C\C(=O)c3ccccc3)OC(n3ccc(=O)[nH]c3=O)C2O1` (stereo not given), the growth inhibition was -1.5% (inactive).
The same measure, in the same setting: in the case of `CC(=NCCCCN=C(C)c1cc(O)cc(Br)c1O)c1cc(O)cc(Br)c1O.[Co]` it was 24.4% (inactive).
Consider `CN1C(=O)C/C(=C/[N+](=O)[O-])c2ccccc21`, for which the growth inhibition is -18.9% (inactive).
In the case of `CC(C)=CC(=O)CNC(N)=S`, the growth inhibition was 23.9% (inactive).
On the same count and under the same terms, with `OCC[P+](c1ccccc1)(c1ccccc1)c1ccccc1` the figure was -11.3% (inactive); with `CC(C)CCO/N=C(\N)N=C(N)N`, -1.9% (inactive).
The same measure, in the same setting: in the case of `Cc1ccc(C2SC(N)=Nc3c2c(C)nn3C(=O)c2ccc(Cl)cc2)cc1` (stereo not given) it was -24.9% (inactive); in that of `O=P(O)(O)c1ccc(-c2ccc(I)cc2)cc1`, 13.2% (inactive).
The same measure, in the same setting: in the case of `COc1ccc(Br)cc1C1OC(=O)c2c(OC)c(OC)cc([N+](=O)[O-])c21` (stereo not given) it was 18.2% (inactive); in that of `COc1ccccc1OC(=O)Nc1ccc(S(=O)(=O)NC2CCCCC2)cc1`, -2.2% (inactive); in that of `C=CCc1cc(OC)c2c(c1)C(O)CC(c1ccc(OC)c(OC)c1)O2` (stereo not given), -4% (inactive).
On to `N#CC1C(c2ccc(Cl)cc2)C(C(N)=O)C(=O)NC1(O)c1ccccc1` (stereo not given), for which the growth inhibition was 15.6% (inactive).
Still for that read-out and setting: with `COc1cc(C2c3cc4c(cc3[C@H](OCCN(C)C)[C@@H]3COC(=O)C23)OCO4)cc(OC)c1O` (stereo not given in full) the figure was 82.6% (active); with `NC(=O)CC[n+]1ccccc1`, 7.2% (inactive).
On to `COC(=O)C1=Nc2c(C)nn(-c3ccccc3)c2N=C(c2ccc([N+](=O)[O-])cc2)C1`, for which the growth inhibition was 10.3% (inactive).
On the same count and under the same terms, with `CC(C)(C)OC(=O)N1CCC2(CC1)C(=O)NCN2c1ccccc1` the figure was -38.9% (inactive); with `Clc1nc(NCCc2ccccc2)c2ncn(-c3ccccc3)c2n1`, 42.8% (inactive); with `COc1cccc(N2C(=O)C3c4[nH]c5ccc(C)cc5c4C4CCC(C)CC4C3C2=O)c1` (stereo not given), -13.4% (inactive).
For the molecule `CCOC(=O)C1=C(O)C(=O)C=C(O)C1=N`, the growth inhibition is 9.65% (inactive).
Same read-out and setting: with `COc1ccc(OC2OC(CO)C(O)C(O)C2O)cc1` (stereo not given) the figure was -50.6% (inactive); with `CNC(=O)N(CCCCC(NC(C)=O)C(=O)NCc1ccccc1)Cc1ccccc1` (stereo not given), -12.8% (inactive).
Same read-out and setting: in the case of `Cc1cc(NC(=O)C(=O)Cc2nc3ccccc3s2)ccc1Cl` it was 19.1% (inactive).
Same read-out and setting: with `ClCCN1CCOC1=Nc1ccc2c(c1)CCCC2` the figure was -49.2% (inactive); with `CCCC(=O)CC(=O)Nc1ccccc1`, 11.2% (inactive).
As to `CCCCCCCCCCCC(O)C(C)(C)C` (stereo not given), the growth inhibition is 10.3% (inactive).
Same read-out and setting: in the case of `Cc1ccc(C(CC(=O)C(C)(C)CN2CCCCC2)SCCS(=O)(=O)O)cc1` (stereo not given) it was 20% (inactive).
Same read-out and setting: with `c1ccc2nc3c(cc2c1)c1c(c2ccccc23)CCCC1` the figure was 22.9% (inactive).
In the case of `CCCCCO.CCCCCO.CCCCCO.CCCCCO.[Ti]`, the growth inhibition is -1.65% (inactive).
The same measure, in the same setting: in the case of `OCCC1CCCCN1` (stereo not given) it was 54.5% (inactive).
Regarding `CCc1cc(C)c(C)cc1O`, the growth inhibition was -22.4% (inactive).
The same measure, in the same setting: with `O=CC(O)C(O)C(O)C(O)C(O)C(O)CO` (stereo not given) the figure was 19.6% (inactive); with `CC(=O)OC1CCC2(C)C(C1)C(=O)OC1C2CCC2(C)C(C(C)CCCC(C)C)CCC12` (stereo not given), 23.4% (inactive); with `CCn1c(CCCc2nc3c([nH]2)c(=O)n(C)c(=O)n3C)nc2c1c(=O)n(C)c(=O)n2C`, -15.3% (inactive).
On the same count and under the same terms, in the case of `C/C(=C\CNc1nc(Cl)nc2nc[nH]c12)CO` it was -8.4% (inactive).

The values above are taken from PubChem BioAssay (NCI).
